Common to all, as to assay: PBM binding z-score (relative to random genomic background probes); higher = stronger binding; sequences stand for … in GC…GCGATTGACAGCGTAGAATGAAGG
Assay [1] deals with RARb homodimer (NR concentration 270 nM). The procedure, abridged: (§1)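 Antibodies against each partner of ligand-free nuclear receptor dimers (one per run) detected binding on custom Agilent 4×180K protein-binding microarrays after 1 h incubation. The double-stranded probes had 34-nt variable regions carrying direct-repeat seeds, single-nucleotide variants, half-site ablations and random human genomic background sequences. Binding z-scores, from regression-normalized fluorescence, use the random background probes as reference.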

The test system of assay [2] is RARg:RXRa (NR concentration 270 nM, RXRa partner concentration 90 nM). The procedure, abridged:
as §1

Assay [3] has as its system RARg homodimer (NR concentration 270 nM). The procedure, abridged:
as §1

The test system of assay [4] is RXRa DBDmut IVT, anti-RXR (DBD mutation: RXRa K156A/R161A, NR concentration 90 nM). The method, boiled down:
as §1

In assay [5] the test system is RXRa homodimer (NR concentration 180 nM). The method, boiled down:
as §1

For assay [6], the system named is THRa:RXRa (NR concentration 90 nM, RXRa partner concentration 90 nM). The procedure, abridged: as §1
The test system of assay [7] is THRa homodimer (NR concentration 90 nM). The procedure, abridged: as §1
Assay [8] relates to VDR homodimer (NR concentration 270 nM). The procedure, abridged:
as §1

CGTCCAAGGACAAGGTCAGTGAAAGAGACTCGAA: the PBM binding z-score in assay [1] came out at 3.32; in assay [2], 3.17; in assay [3], 3.98; in assay [4], 1.46; in assay [5] it was 2.22; in assay [6] it was 3.63. The PBM binding z-score came out at 2.39 in assay [7] and 0.725 in assay [8].
As for CCTACAGGGCCAAAAAGGTCATTGATGCCGATAA, the PBM binding z-score turned out to be 4.52 in assay [1]; 4.75 in assay [2]; 4.56 in assay [3]; 1.26 in assay [4]; 5.08 in assay [5]; 3.21 in assay [6]. In addition, the figures for the PBM binding z-score in assay [7] and in assay [8] were 0.419 and 3.43, respectively.
As to ACAGACAGGCGAGTGAAGGTAACTCAGCTGGACG, the PBM binding z-score in assay [1] was -0.318; in assay [2], -0.0341; in assay [3] it was -0.0147; in assay [4] it was -0.699; in assay [5], 0.296; in assay [6], 0.0808. In addition, the PBM binding z-score was -0.312 in assay [7] and -0.484 in assay [8].
Turning to AGCTCTAGGTAACCAAGTTCAGTGAATGCCGAAC, the PBM binding z-score is 1.25 in assay [1]; 0.159 in assay [2]; 0.348 in assay [3]; 0.428 in assay [4]; 0.269 in assay [5]; 1.14 in assay [6]. Moreover, the PBM binding z-score is 0.629 in assay [7] and 2.43 in assay [8].
TCATCTAGGTAAATGCTAGGTGAAAGTCCGATCT: the PBM binding z-score came to 0.149 in assay [1]; 0.279 in assay [2]; 0.0447 in assay [3]; 1.17 in assay [4]; 0.38 in assay [5]; 1.28 in assay [6]. The PBM binding z-score was 0.631 in assay [7] and -0.208 in assay [8].
Regarding ATCGAAAGGTCGTGAGGTGGGTATACAGAAAGGC, the PBM binding z-score in assay [1] was found to be 2.93; in assay [2], 4.59; in assay [3], 3.86; in assay [4], 1.52; in assay [5], 5.16; in assay [6], 2.6. In addition, the PBM binding z-score in assay [7] was 0.377; in assay [8] it was 1.38.
Consider ATCTCTAGGTAACATGTTCAGTGAAAGAGAGGAC, for which the PBM binding z-score in assay [1] amounted to 0.187; in assay [2], 0.668; in assay [3] it was 0.705; in assay [4], 0.0522; in assay [5], 0.565; in assay [6] it was 1.04. The PBM binding z-score was 0.541 in assay [7] and -0.0529 in assay [8].
Take TCGAGTAGGTTACCAATGGGACATTCAGCTTTCT: the PBM binding z-score in assay [1] was -0.0362; in assay [2] it was 0.634; in assay [3] it was 0.55; in assay [4], 0.448; in assay [5], 0.451; in assay [6] it was 0.207. The figures for the PBM binding z-score in assay [7] and in assay [8] were -0.766 and -0.643, respectively.
Regarding ATCGAAAGGTCGACGAGGTGGGTATACACCGTTT, the PBM binding z-score came to 2.71 in assay [1]; 4.03 in assay [2]; 3.85 in assay [3]; 0.746 in assay [4]; 4.17 in assay [5]; 2.51 in assay [6]. Further, the PBM binding z-score in assay [7] was -0.214; in assay [8], 0.638.
ACTAGTTGGTCAGCTAAGGTCACACACAATTCGG: the PBM binding z-score in assay [1] is 4.54; in assay [2] it was 4.33; in assay [3], 4.53; in assay [4] it was 1.25; in assay [5], 4.2; in assay [6], 5.21. Further, the results for the PBM binding z-score in assay [7] and in assay [8] were 5.38 and 2.63, respectively.
As to TCTTGTAGATCAGCAGGTTAAGAATGCTGGCCAA, the PBM binding z-score is 0.138 in assay [1]; -0.0809 in assay [2]; -0.427 in assay [3]; 0.415 in assay [4]; 0.165 in assay [5]; 0.0436 in assay [6]. Moreover, the PBM binding z-score was -0.197 in assay [7] and -0.438 in assay [8].
ATACCAAGGTGATCGTGAGGGCGTTGATACTAAC: the PBM binding z-score in assay [1] turned out to be 1.07; in assay [2], 0.664; in assay [3], 0.461; in assay [4] it was 0.501; in assay [5] it was 0.36; in assay [6], 2.16. In addition, the PBM binding z-score in assay [7] stood at 1.23; in assay [8] it was 1.36.
In the case of ATCTCTAGGCAACCAAGTTCAGTGAATGCCGAAC, the PBM binding z-score in assay [1] stood at 1.25; in assay [2], 0.473; in assay [3], 0.591; in assay [4], 0.688; in assay [5], 0.505; in assay [6], 0.9. For the same sequence, the PBM binding z-score was -0.255 in assay [7] and 2.3 in assay [8].
Take ACAGACAGGTGATGAAGGTAATTCAGGCTATCAT: the PBM binding z-score is -0.0158 in assay [1]; 0.139 in assay [2]; 0.241 in assay [3]; -0.19 in assay [4]; 0.13 in assay [5]; 0.514 in assay [6]. Moreover, the PBM binding z-score was 0.165 in assay [7] and -0.369 in assay [8].
Turning to AGAACGAGGGCAATGAGTCGATAGCACGGGTGGC, the PBM binding z-score was 0.763 in assay [1]; 1.02 in assay [2]; 1.4 in assay [3]; 1.75 in assay [4]; 0.683 in assay [5]; 0.527 in assay [6]. Moreover, the PBM binding z-score in assay [7] was -0.542; in assay [8] it was 1.17.
For the sequence GCCGCTAGGTCAACTGATGGTCAGCTAAAGCTCG, the PBM binding z-score turned out to be 3.66 in assay [1]; 5.19 in assay [2]; 5.22 in assay [3]; 1.45 in assay [4]; 2.97 in assay [5]; 2.97 in assay [6]. Also, the PBM binding z-score in assay [7] is 0.878; in assay [8], -0.321.
On to AGAATGAGGTTAGGATCAGGGAAACAGAATACAT, for which the PBM binding z-score in assay [1] was 1.09; in assay [2], 1.15; in assay [3] it was 0.965; in assay [4] it was 0.213; in assay [5], 1.37; in assay [6], 2.13. Moreover, the PBM binding z-score in assay [7] was 0.948; in assay [8], 0.389.

These data come from the supplement of paper PMC6555819.
